This is a sample that favours compounds with a hit; in the whole collection about 2.3% have one here.
CHT allo act: human CHT allosteric activation; Q9GZV3; CHT-expressing cells, membrane potential dye, choline EC20; hits give high values; LV-AA mutant CHT in HEK293 cells; B-score at 10 µM; 310,000 compounds, 0.49% hits; AID 488977;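 active = initial fluorescence not abnormally high and integrated response B-score, plate-corrected, over 3 SD above library mean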
Target sequence (Q9GZV3 whole entry, looked up): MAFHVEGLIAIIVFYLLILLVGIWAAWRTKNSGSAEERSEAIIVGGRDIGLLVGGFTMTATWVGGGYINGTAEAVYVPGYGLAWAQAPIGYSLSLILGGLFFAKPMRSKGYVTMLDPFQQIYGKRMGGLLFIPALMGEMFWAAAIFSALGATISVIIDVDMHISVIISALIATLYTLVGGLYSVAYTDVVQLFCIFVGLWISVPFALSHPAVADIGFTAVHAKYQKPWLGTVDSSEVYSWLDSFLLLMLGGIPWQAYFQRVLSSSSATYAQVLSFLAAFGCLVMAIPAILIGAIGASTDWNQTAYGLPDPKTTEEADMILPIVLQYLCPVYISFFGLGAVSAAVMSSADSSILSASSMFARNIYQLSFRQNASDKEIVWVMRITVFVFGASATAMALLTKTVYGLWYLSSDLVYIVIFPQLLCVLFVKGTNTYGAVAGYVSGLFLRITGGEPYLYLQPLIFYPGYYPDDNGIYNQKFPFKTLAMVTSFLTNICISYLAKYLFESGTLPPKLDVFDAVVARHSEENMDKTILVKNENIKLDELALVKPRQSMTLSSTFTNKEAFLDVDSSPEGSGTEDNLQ
TMEM16A act: activators or potentiators of mouse TMEM16A chloride channel | 340,000 compounds, 0.3% hits | HEK293 TMEM16A/YFP-H148Q/I152L, iodide quench fluorescence; hits give low values | B-score at 10 µM | Q8BHY3;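 active = fluorescence-ratio B-score plate-corrected deviation score at least 3 library SD below zero, with starting fluorescence score within 5 deviations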;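 note: channel opened by trigger with iodide after compound preincubation; score built on the fluorescence ratio of max minus min over baseline; more negative score means more quench and so TMEM16A activation or potentiation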
ANO1 block: blocks the mouse calcium-activated chloride channel TMEM16A; HEK293 TMEM16A/YFP iodide influx fluorescence, ionomycin; normalized B-score (activity score, 25-100; higher = stronger inhibition) at 10 µM; 310,000 compounds, 1.2% hits;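 active = ratio plate-corrected score three or more library SD toward inhibition, starting fluorescence score within five deviations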;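 note: score derived from kinetic fluorescence span divided by baseline fluorescence per well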
CHT block: human CHT choline transport inhibition; 310,000 compounds, 0.86% hits; B-score at 10 µM; Q9GZV3; CHT-expressing cells, membrane potential dye, choline response; hits give low values;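 active = B-score over 3 SD under the library average, and starting fluorescence ratio not unusually high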;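 note: choline stimulus applied at its EC90 after an EC20 pre-addition; B-score computed on integrated fluorescence ratio after choline addition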
CHT act confirm: confirmation of human choline transporter (CHT) activators; shares compounds with CHT allo act; activation, % at 10 µM; CHT-expressing cells, membrane potential dye fluorescence (FDSS); % of choline EC20–EC90 response window; HEK293 expressing CHT LV-AA mutant; choline added at its EC20; AID 504833; 2,500 compounds, 91% hits;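 active = primary screen active, with duplicate mean activation above negative control mean plus 3 SD, cut at about 11% in these data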
HEK293 MP dye: CHT activator counter-screen hit in parental HEK293 cells | ratio readout change at 10 µM, hits read low | 2,500 compounds, 62% hits | membrane potential dye fluorescence (FDSS); measured after EC20 choline addition | AID 623908 | shares compounds with CHT allo act;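 active = duplicate-averaged ratio beyond 3 SD from buffer wells, up or down, though filed actives are nearly all decreases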
* hit, by the source's call; i = inactive; nt = not tested or not shown; ! = a repeat was not active.

SMILES	CHT allo act	TMEM16A act	ANO1 block	CHT block	CHT act confirm	HEK293 MP dye
COc1ccc2nc(N3CCOCC3)cc(C)c2c1	8.37*	i	i	i	57.8*	-57.4*
COc1cc(/C=C2\Oc3cc(O)ccc3C2=O)ccc1O	i	i	i	i	nt	nt
Cc1oc(-c2ccc(Cl)cc2)nc1CN1CCC(C(=O)NCCCN2CCCC(C)C2)CC1 (stereo unspecified)	i	i	i	i	54.8*	-28*
CCN1C(=NCC2CC2)N[C@@H](c2cccc(C(F)(F)F)c2)C(C(=O)OC)=C1C	10.8*	i	i	i	25.3*	i
Cc1ccc(NC(=O)CSc2ccccc2)cc1S(=O)(=O)N1CCOCC1	nt	i	nt	nt	nt	nt
Cc1nc2c(s1)sc1ccccc12	i	i	i	i	nt	nt
CCOC(=O)C1CCCN(C2=NC(=O)/C(=C/c3ccc(N(C)C)cc3)S2)C1 (stereo unspecified)	i	i	i	i	nt	nt
CCOc1ccc(CCNC(=O)CN2C(=O)COc3ccc(S(=O)(=O)N4CCOCC4)cc32)cc1	i	i	i	i	nt	nt
COc1cc(OC)cc(C(=O)NNC(=O)CNC(=O)c2cccs2)c1	nt	i	nt	nt	nt	nt
CSCCCNC(=S)N1CCc2ccccc2C1	i	i	i	i	nt	nt
CCOc1ccccc1NC(=O)C1COc2ccccc2O1 (stereo unspecified)	i	i	i	i	nt	nt
CCOc1ccc(S(=O)(=O)N2CCCCC2)cc1NC(=O)CCNC(=O)c1ccco1	nt	i	nt	nt	nt	nt
CCN1CCN(Cc2cc(=O)oc3ccc(C)cc23)CC1	i	i	i	i	44.1*	-46.4*
c1ccc(CN2CCN(CCN3CCn4c3nc3ccccc34)CC2)cc1	i	i	i	i	27.0*	i
CC(=O)Nc1cccc(Oc2ncnc3scc(-c4ccc(C)cc4)c23)c1	i	i	i	i	nt	nt
COc1ccc(-c2cn3c(n2)CCC3)cc1	7.43*	i	i	i	51.4*	-47.4*
CN(C)S(=O)(=O)c1cc(NC(=O)CNCc2ccccc2)ccc1Cl	i	i	i	i	nt	nt
Cc1c(OC(C)C(=O)N2C[C@H]3C[C@@H](C2)c2cccc(=O)n2C3)ccc2c3c(c(=O)oc12)CCCC3 (stereo partly specified)	i	i	i	i	nt	nt
COc1ccc(OC)c(S(=O)(=O)NC2CCCCNC2=O)c1 (stereo unspecified)	i	i	i	i	nt	nt
O=C(NN1C(=O)/C(=C/c2ccc(O)cc2)SC1=S)c1ccccc1O	i	i	i	i	nt	nt
O=C(O)/C=C/C(=O)NC1CC1	i	i	i	i	nt	nt
CC(C)(C)OC(=O)NCCCCCc1nnc(SCc2ccccc2F)o1	i	i	i	i	nt	nt
Clc1ccc(-n2cccc2CN2CCc3c([nH]c4ccccc34)C2c2ccccn2)nc1 (stereo unspecified)	7.04*	i	i	i	40.1*	i
CCOC(=O)N1CCN(c2nc(-c3cccs3)nc3ccccc23)CC1	6.71*	i	i	i	29.8*	i
O=C(COc1ccc([N+](=O)[O-])cc1)Nc1ccncc1	i	i	i	i	44.5*	-48.2*
SMILES	CHT allo act	TMEM16A act	ANO1 block	CHT block	CHT act confirm	HEK293 MP dye
CCCCN(CC(=O)Nc1c(C)cccc1CC)C(=O)SCC	9.1*	i	i	i	12.6*	i
OCCN(CCCn1c(-c2ccncc2)nc2ccccc21)c1nc(CN2CCCCC2)cs1	i	i	i	i	59.6*	-43.9*
COc1cccc(CNC(=O)CCC2CCCN(c3cc(C)nc(N(C)C)n3)C2)c1 (stereo unspecified)	i	i	i	i	47.9*	-39.7*
COC(=O)c1ccccc1NC(=O)CSc1nnnn1C1CCCCC1	i	i	i	i	nt	nt
Cc1cccc(NC(=O)c2cnc3sccn3c2=O)c1	i	i	i	i	nt	nt
O=C(c1cccc(Cl)c1)N1CCC(=O)N(C(COCc2ccccc2)Cc2ccccc2)CC1 (stereo unspecified)	6.34*	i	i	i	28.6*	i
CCCCN(CC)CCCNC(=O)c1ccc(CS(=O)(=O)c2c(Cl)cccc2Cl)o1	i	i	i	i	nt	nt
Cc1cc(C)n2nc(-c3cccnc3)nc2n1	i	i	i	i	48.4*	-50.6*
O=C(CN1CCN(C(=O)C2CC2)CC1)Nc1cc(C(F)(F)F)cc(C(F)(F)F)c1	nt	i	nt	nt	nt	nt
Oc1c(C=Nc2ccc(Cl)cn2)sc2ccccc12	i	i	i	i	nt	nt
COC(=O)C1c2ccccc2-c2ccccc21	nt	i	nt	nt	nt	nt
CCCCN(CCCNC(=O)c1ccc(CS(=O)(=O)c2c(Cl)cccc2Cl)o1)Cc1ccccc1	i	i	i	i	43.9*	-41.7*
CN1CCN(c2nc3ccccn3c(=O)c2C=O)CC1	6.32*	i	i	i	48.1*	-44.8*
Cc1cccc(-n2nc(CC#N)c(C#N)c2N)c1	i	i	i	i	nt	nt
Cc1ccccc1C[n+]1cccc2ccccc21	7.01*	i	i	i	52.4*	-42.1*
COc1cccc(C2C(C#N)=C(N)OC(C(C)(C)C)=C2C#N)c1 (stereo unspecified)	i	i	i	i	nt	nt
Nc1c2c(nc3ccn(-c4ccccc4)c(=O)c13)CCCCC2	i	i	i	i	48.7*	-50*
Cc1nnc(C)c2c(C)n(Cc3ccc4c(c3)OCO4)c(C)c12	8.06*	i	i	i	54.3*	-44.7*
CCC(=O)N1CCN(c2cc(N3CCN(C)CC3)c(F)cc2[N+](=O)[O-])CC1	7.97*	i	i	i	56.7*	-58.4*
O=C1c2cccc3cccc(c23)C(=O)N1CC1CCN(CC(O)COCc2ccc3c(c2)OCO3)CC1 (stereo unspecified)	i	i	i	i	38.3*	-55.9*
O=C(N/C(=C\c1ccc(Br)cc1)C(=O)N1CCOCC1)c1ccco1	i	i	i	i	nt	nt
CC(C)(C)C(=O)Nc1nc(-c2ccccc2)ns1	i	i	i	i	nt	nt
COc1cc(C(=O)N/N=C/c2ccsc2C)cc(OC)c1OC	i	i	i	i	18.7*	i
Cn1c2c(sc1=O)CCC2	nt	i	nt	nt	nt	nt
S=C(Nc1ccccc1)Nc1ccc(Cl)cc1Cl	i	i	i	i	nt	nt
COc1ccc(C(O)c2nccc3cc(OC)c(OC)cc23)cc1OC (stereo unspecified)	9.21*	i	i	i	59.0*	-74.3*
Cc1cccc(-c2cc3nc(C)cc(NCCCN(C)C)n3n2)c1	i	nt	i	i	32.5*	-61.6*

Bioassay records as filed in PubChem.
